VACV Venus inh = inhibitors of vaccinia virus (Venus reporter). Vaccinia virus Venus reporter expression, fluorescence. 330,000 tested, 0.46% active. AID 720580. Potency, µM (highest dose often 36.5 µM), for the others: at the top dose activity change, negative = inhibition, most hits filed as inhibitors; calls by dose curve; tested in A549 cells; further: nearly all actives have a fitted effect of over 30% in size
Vaccinia mCherry = inhibitors of vaccinia virus infection (mCherry reporter signal) | Vaccinia virus mCherry reporter infection, fluorescence | Potency, µM (titrated, usually from 36.5 µM), without a hit: at the highest dose activity change, negative = inhibition, actives largely listed as inhibitors | 310,000 tested, 0.63% active; calls by dose curve; tested in A549 cells; further: nearly all actives have a fitted effect of over 35% in size
MARV entry inh = Marburg virus entry inhibition | Marburg virus pseudotyped entry inhibition, cell reporter | Potency, µM (top dose mostly 37.8 µM), without a hit: at the top dose activity change, negative = inhibition, actives largely listed as inhibitors | 300,000 tested, 1.8% active | AID 540276; calls by dose curve; tested in HEK293 cells
LASV entry inh = inhibitors of Lassa virus binding or cell entry; Lassa virus pseudotype entry inhibition, cell reporter; 300,000 tested, 1.2% active; Potency, µM (doses to about 37.9 µM), inactives show top-dose activity change, negative = inhibition, usual class: inhibitors; calls by dose curve; tested in HEK293 cells; further: nearly all actives have a fitted effect of over 50% in size
The depositor's hits bear a star; i = inactive; ? = inconclusive; · = no result given; [ ] = remark or other dose. Compounds with a hit are over-represented: about 2.5% of the library has one in this group of screens. On the % scale 0 is the no-effect control and ±100 the full control effect; potency means the concentration at half of the fitted maximal effect.

SMILES	VACV Venus inh	Vaccinia mCherry	MARV entry inh	LASV entry inh
Cc1cccc2c1N[C@H](C)C[C@@H]2C	·	·	6.9%	·
COc1ccc(C(=O)C(C)OC(=O)c2cccc(S(=O)(=O)Nc3cc(Cl)c(OC)cc3OC)c2)cc1 (stereo not drawn)	-24.8%	-8.7%	7.08µM*	?
N#Cc1ccc(OCc2nnc(SCC(=O)N3CCCc4ccccc43)n2-c2ccccc2)cc1	·	·	18.3µM*	25.9µM*
Cc1ccc(-c2nc3cc(Cl)ccc3o2)cc1NC(=O)COc1ccccc1C	10.6%	20.5%	·	·
CCC(c1nnnn1CS(=O)(=O)c1ccc(C)cc1)N1CCN(c2nc3ccccc3s2)CC1 (stereo not drawn)	-19.5%	i	8.2µM*	?
Cn1c(=O)c2c(nc(CN3CCN(c4ccc(F)cc4)CC3)n2Cc2ccccc2F)n(C)c1=O	·	·	16.4µM*	-23.5%
COc1ccc(CNC(=O)c2cc3c(=O)n(C)c4ccccc4c3n2C)cc1	4.9%	3.1%	2.5%[46.1 µM]	-9.8%[46.1 µM]
CCCc1[nH]nc2c1[C@@H](c1cccc(OC)c1)C(C#N)=C(N)O2	·	·	4.4%	·
CC(=NCCc1c[nH]c2ccccc12)c1c(O)n(Cc2ccccc2)c(=O)[nH]c1=O	-16.4%	-17.5%	?	11.2µM*
Cc1cccc(-c2nc(-c3ccncc3)no2)c1	-10.8%	i	?	10µM*
CCn1cnc2c(Nc3cccc(Cl)c3)nc(N[C@@H]3CCCC[C@@H]3N)nc21	·	·	11.6µM*	8.2µM*
COc1ccc(/C=C/C(=O)Nc2ccc(OC)nc2)cc1	-16.8%	?	0.5%	19.0%
CC1(C)CCC2=C(O1)c1ccccc1C(=O)C2=O	?	?	12.6µM*	·
O=C(Nc1ccc(-c2nc3cc(NC(=O)c4cccs4)ccc3o2)cc1)c1cccs1	·	·	8.2µM*	14.6µM*
COc1ccc(N2CCN(CCCNC(=O)c3ccc4nc(Cc5ccccc5)oc4c3)CC2)cc1	-27.0%	-26.9%	·	?
COc1ccccc1C(=O)NC(=S)/C=C1/N(C)c2ccccc2C1(C)C	-9.0%	?	14.1µM*	?
C#CCCCO/N=C1\C[C@@H](O)[C@@H](O)[C@@H]2[C@@H]3C(=O)N(Cc4ccccc4)C(=O)[C@@H]3CC[C@H]12	·	·	11.0%[14.2 µM]	·
Cc1cc(I)ccc1Nc1nc(NCCN2CCOCC2)nc(N2CCOCC2)n1	-16.8%	-6.7%	·	·
c1ccc(-c2csc(Nc3ccccn3)n2)cc1	-11.8%	?	?	?
CCCCCCn1ccc(=N)cc1	?	·	12.6µM*	?
O=S(=O)(CC(CN1CCCCC1)N1CCCCC1)c1ccc2ccccc2c1 (stereo not drawn)	?	?	3.55µM*	?
Cc1ccn2c(Nc3ccc(F)cc3)c(-c3ccccn3)nc2c1	?	?	4.8%[46.1 µM]	0.0%[46.1 µM]
Cc1sc(NC(=O)c2ccco2)c(CN2CCN(Cc3ccccc3)CC2)c1C	-19.9%	-27.0%	12.6µM*	?
Cc1nc(NC(=O)c2ccco2)sc1-c1csc(Nc2ccc(Cl)cc2Cl)n1	?	-23.4%	·	·
COc1cccc(/C=C2/CCC(CN(C)C)C2=O)c1 (stereo not drawn)	-9.2%	-2.8%	11.2µM*	12.6µM*
SMILES	VACV Venus inh	Vaccinia mCherry	MARV entry inh	LASV entry inh
CSC1SCC2C(=O)N(C)C(C(C)C)C(=O)OCC(NC(=O)c3cnc4ccccc4n3)C(=O)NC(C)C(=O)N(C)C1C(=O)N(C)C(C(C)C)C(=O)OCC(NC(=O)c1cnc3ccccc3n1)C(=O)NC(C)C(=O)N2C (stereo not drawn)	0.0035µM*	?	?	?
Cc1ccccc1C1(CC(=O)N2CCCC2c2nccs2)CC(=O)N(C2CCCC2)C1=O (stereo not drawn)	-22.0%	i	·	·
COc1cc(N=c2ssnc2Cl)c(OC)cc1Cl	?	?	16.4µM*	?
CC(=O)c1ccccc1-c1ccc2c(c1)CC(CNC(=O)Cc1c[nH]c3ccccc13)O2 (stereo not drawn)	-7.7%	-19.7%	·	·
O=C(CSc1nc2ccccc2s1)N1CCCCC1	-13.1%	-18.8%	4.5%	20.1%
CCN1C(=NCC(C)C)NC(c2cccc(F)c2)C(C(=O)OC)=C1C (stereo not drawn)	·	·	-5.2%[14.2 µM]	·
Cc1ccc(NC(=O)Cn2cc(C(=O)c3cccs3)c3ccccc32)cc1C	-16.2%	-18.5%	11.2µM*	?
Cc1ccc(O)c([C@H](CCN(C(C)C)C(C)C)c2ccccc2)c1	-9.8%	-0.6%	·	·
COc1ccc(C)c2sc(N(CCCN(C)C)C(=O)c3ccc4c(c3)OCCO4)nc12	?	-21.3%	?	10µM*
FC(F)(F)c1cccc(Sc2nc(-c3ccccc3)nnc2C(F)(F)F)c1	-8.0%	·	-6.2%	?
COC(=O)c1cc(CNC(=O)c2ccccc2)cc(NC(=O)c2ccccc2OC)c1	-3.9%	-13.6%	·	·
CCCCCCCCCCCCCCCC[N+](C)(C)CCN(Cc1ccc(OC)cc1)c1ncccn1	12.6µM*	?	·	·
